# Results from the OligoGym collection.
# Target: PRKX
# Experiment: pooled miR-30 sensor sort-seq; sequence = guide strand
# Conditions: shRNA
# Note: reference of the scale not given here.
row,Sequence,sensor-assay potency score (higher = more potent)
1,TAGCTGAAGAGCTCGCCGCCCG,-0.771
2,TAATGAGGTCTTTTACATGGAA,-0.747
3,ATTGTGTACGTGTTGCTCCTGC,0.0637
4,TTAATGAGGTCTTTTACATGGA,-0.298
5,TTGGAGTGCAGGTACTCGATGG,-0.357
6,TCATGTTTCCTAATCGCCTTGT,0.781
7,TTGGCGAACCCAAAGTCCGTGA,-0.61
8,TTTCCTAATCGCCTTGTTCTGT,-0.676
9,TTCCTAATCGCCTTGTTCTGTC,-0.396
10,TTCTCTGGCTTCAAGTCCCTGT,-0.5
11,TTCATGTTTCCTAATCGCCTTG,-0.603
12,TCGCCTTGTTCTGTCAACCACG,-0.962

# Target: PRM2
# Experiment: as above
# Conditions: shRNA
row,Sequence,sensor-assay potency score (higher = more potent)
1,TTCTCTTAACTTCCAGCTGGGG,-0.773
2,TTGCGCCTTCTGCAGGAGCGAT,-1.7
3,TTCGAGAGCAGTGTCTGCGCCT,-0.241
4,TTTCTCTTAACTTCCAGCTGGG,0.205
5,TGCCTGTACACCTCGTGCGAGC,-1.54
6,TTGCTCTTGCCCATGCAACTGC,-0.57
7,TAGACCTCGACGTGCTCCGGGC,-1
8,TTTTTCTTAATTTCCAGCTGGG,0.485
9,TCGAGAGCAGTGTCTGCGCCTA,-0.978
10,TTGCCCATGCAACTGCTGCCTG,-0.795
11,TATAGTGAGACTGGCCATGGGT,-0.496
12,TTCCTGGTTCTGCAGCCTCTGC,-1.75

# Target: PROC
# Experiment: as above
# Conditions: shRNA
row,Sequence,sensor-assay potency score (higher = more potent)
1,ATTGAGGAAGCTCACCTCGCGC,-1.35
2,AAGTTGAGGACGAAGGTGCGGT,-0.189
3,TTGGTGTAAACGCCGTAGTTGT,-1.16
4,TTGCTCATGACCTCGCTGCACT,-0.963
5,TGACTTTGGTGTAAACGCCGTA,-0.165
6,TTTGGTGTAAACGCCGTAGTTG,-0.456
7,TTCTCAGACACCATGTTGCTCA,0.141
8,TTGTCGGTGGTGCTCTTGCTGT,-1.32
9,TCATTGTCGGTGGTGCTCTTGC,-0.681
10,ATGTTGCTCATGACCTCGCTGC,-0.588
11,TTTGCGGATCCGCAGCACCTGG,-1.65
12,TCGCTGCTGGAGAACACTGAGT,-1.33

# Target: PRODH2
# Experiment: as above
# Conditions: shRNA
row,Sequence,sensor-assay potency score (higher = more potent)
1,AAACGCTGTAGTGTTATTGAAT,-0.964
2,TTATTGAATACATTTGAAAATA,-1.75
3,TTGAAAATACGGTTCTCACGTT,-0.536
